One may read the AC50 as the concentration giving half of the maximal activity seen.

In PubChem BioAssay (EPA / NIEHS) one finds outcome and AC50 data, which are given here for 30 compounds.

The structures appear in SMILES notation. Several values for one entry are separate records, joined by “and”; a condition that tells them apart may be missing. Identical values can stand only once. More than one record can exist for a structure, and the calls need not agree. Activity calls are given as the source filed them. The calls were made as follows: active = hit-call score of the fitted dose curve at least 0.9, where 1 is the maximum; inactive = score below 0.9.

Read-out in test [1]: Macrophage Inflammatory Protein-1 Alpha (MIP1a), CCL3 (gene 6348)
Kind of test: BSK_IMphg_MIP1a: BioMAP Diversity Plus: IMphg Assay for Macrophage Inflammatory Protein-1 Alpha (MIP1a) Biomarker Activity (AID 2284255). The settings on record: primary human endothelial cells with macrophages. In outline: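 MIP-1a protein levels were quantified by ELISA after 24 h treatment of human endothelial cell–macrophage co-cultures, compared with DMSO. Parallel cultures were fixed with TCA and stained with 0.1% SRB to gauge overt cytotoxicity.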

Read-out in test [2]: Plasminogen activator inhibitor-1 (PAI1), SERPINE1 (gene 5054)
In words: BSK_MyoF_PAI1: BioMAP Diversity Plus: MyoF Assay for Plasminogen activator inhibitor-1 (PAI1) Biomarker Activity (AID 2284256).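 As to outcome: PAI-1 protein level measured by ELISA in fibroblast cultures.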 Conditions: primary human lung fibroblasts. In short, it runs like this: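 Human lung fibroblasts (MyoF system) were exposed to test chemicals for 24 h, then PAI-1 was quantified by ELISA. Activity was fitted in the positive (signal-gain) direction relative to DMSO vehicle as baseline.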

Read-out in a further test: CD69, CD69 (gene 969)
Kind of test: BSK_IMphg_CD69: BioMAP Diversity Plus: IMphg Assay for CD69 Biomarker Activity (AID 2284257). The settings on record: primary human endothelial cells with macrophages. In outline:
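Readout is ELISA for CD69 in primary human venular endothelial cell/macrophage co-culture, taken at 24 h post-dosing. SRB staining of parallel cultures gauged overt cytotoxicity; signal increase versus DMSO defined activity.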

Read-out in test [3]: Eotaxin 3, CCL26 (gene 10344)
Kind of test: BSK_BF4T_Eotaxin3: BioMAP Diversity Plus: BF4T Assay for Eotaxin 3 Biomarker Activity (AID 2284258). The settings on record: primary human bronchial epithelial cells with fibroblasts. In outline: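 ELISA measurement of Eotaxin-3 after 24 h chemical exposure in a bronchial epithelial/dermal fibroblast co-culture, with DMSO as baseline. Parallel SRB staining (0.1% SRB after 10% TCA fixation, 560 nm) flagged overt cytotoxicity.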

Read-out in test [4]: Monocyte Chemoattractant Protein-1 (MCP1), CCL2 (gene 6347)
Kind of test: BSK_BF4T_MCP1: BioMAP Diversity Plus: BF4T Assay for Monocyte Chemoattractant Protein-1 (MCP1) Biomarker Activity (AID 2284259). The settings on record: primary human bronchial epithelial cells with fibroblasts. In outline: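 MCP-1 ELISA readout taken 24 h after dosing in the BF4T system (bronchial epithelial cells plus dermal fibroblasts). Parallel SRB total-protein staining flagged cytotoxicity; DMSO served as baseline, positive fitting direction.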

Read-out in test [5]: Intercellular Adhesion Molecule 1 (ICAM1), ICAM1 (gene 3383)
In words: BSK_BF4T_ICAM1: BioMAP Diversity Plus: BF4T Assay for Intercellular Adhesion Molecule 1 (ICAM1) Biomarker Activity (AID 2284260). Conditions: primary human bronchial epithelial cells with fibroblasts. In short, it runs like this: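 ICAM-1 levels measured by ELISA after 24 h chemical treatment of bronchial epithelial cell/dermal fibroblast co-cultures, read against DMSO baseline. Overt cytotoxicity checked in parallel cultures by sulforhodamine B staining.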

Read-out in test [6]: Interleukin-8 (IL8), CXCL8 (gene 3576)
In words: BSK_MyoF_IL8: BioMAP Diversity Plus: MyoF Assay for Interleukin-8 (IL8) Biomarker Activity (AID 2284261). Conditions: primary human lung fibroblasts. In short, it runs like this: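 IL-8 quantified by ELISA after 24 h compound exposure of primary human lung fibroblasts. SRB staining of parallel cultures flagged cytotoxicity; DMSO served as baseline.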

Read-out in the next test: CD90, THY1 (gene 7070)
Kind of test: BSK_BF4T_CD90: BioMAP Diversity Plus: BF4T Assay for CD90 Biomarker Activity (AID 2284262). The settings on record: primary human bronchial epithelial cells with fibroblasts. Here is the method: BSK_BF4T is a cell-based, multiplexed-readout assay that uses bronchial epithelial cells and dermal fibroblasts, a human vascular primary cell, with measurements taken at 24 hours after chemical dosing in a microplate: 96-well plate.BSK_BF4T_CD90 is an assay component measured in the BSK_BF4T assay. It measures CD90 antibody related to regulation of gene expression using ELISA technology.Data from the assay component BSK_BF4T_CD90 was analyzed at the endpoint, BSK_BF4T_CD90, in the positive analysis fitting direction relative to DMSO as the negative control and baseline of activity. Using a type of binding reporter, gain or loss-of-signal activity can be used to understand protein changes. To generalize the intended target to other relatable targets, this assay endpoint is annotated to the 'cytokine' intended target family, where the subfamily is 'inflammatory factor'.
The levels of cell surface (or secreted, indicated by the prefix "s") biomarker endpoints were measured by ELISA. Overt cytotoxicity to cells in confluent adherent cultures (all systems other than the BT system) was assessed by measuring total protein levels using sulforhodamine B (SRB) staining in parallel cultures at the time of biomarker measurements, indicated as SRB endpoints. For proliferation assays for adherent cell types, individual cell types are cultured at sub-confluence and relative cell numbers quantified by SRB staining at time points optimized for each system (48 h: 3C and CASM3C systems; 72 h: BT and HDF3CGF systems; 96 h: SAg system). SRB was performed by staining cells with 0.1% SRB after fixation with 10% TCA and reading wells at 560 nm.Viability and proliferation of PBMC (T cells) was quantified by Alamar Blue reduction for the SAg and BT systems. For PBMC viability (referred to as PBMC Cytotoxicity within the assay endpoint names), cells were plated (75,000/well in a 96-well plate) and then chemical samples added for 1 h before addition of activators, SEB and TSST-1 (20 ng/mL final concentration each). Cells were incubated for 90 h. Then, Alamar Blue (20 uL/well) (Invitrogen, Cat DAL1100) was added for 6 h, and the plates were read with a fluorescence microplate reader at 546/580 nm (excitation/emission). For PBMC proliferation, cells were plated and activated as above but incubated for only 16 h prior to addition of Alamar Blue. Plates were read after 6 h.

Read-out in test [7]: Interleukin-8 (IL8), CXCL8 (gene 3576)
In words: BSK_BF4T_IL8: BioMAP Diversity Plus: BF4T Assay for Interleukin-8 (IL8) Biomarker Activity (AID 2284263). Conditions: primary human bronchial epithelial cells with fibroblasts. In short, it runs like this: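 Human bronchial epithelial cells with dermal fibroblasts co-culture; IL-8 measured by ELISA 24 hours after dosing, fitted vs DMSO. Cytotoxicity tracked in parallel cultures by SRB total-protein staining.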

Read-out in test [8]: Interleukin-1 alpha (IL1a), IL1A (gene 3552)
In words: BSK_BF4T_IL1a: BioMAP Diversity Plus: BF4T Assay for Interleukin-1 alpha (IL1a) Biomarker Activity (AID 2284264). The settings on record: primary human bronchial epithelial cells with fibroblasts. In outline: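 ELISA read-out of IL-1α from bronchial epithelial cell/dermal fibroblast co-cultures 24 h after compound addition. Increases scored against DMSO negative control. Cytotoxicity monitored by sulforhodamine B staining of parallel cultures.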

With `C=C(C)C(=O)OCCC(F)(F)C(F)(F)C(F)(F)C(F)(F)C(F)(F)C(F)(F)C(F)(F)C(F)(F)F`, the outcome in [1] is “inactive”; in [2] it was “inactive”; in the test with CD69, CD69 (gene 969) it was “inactive”; in [3], “inactive”; in [4], “inactive”; in [5] it was “inactive”. In addition, the outcome in [6] was “inactive”; in the test with CD90, THY1 (gene 7070), “inactive”; in test [7], “inactive”; in test [8], “inactive”.

`C=C(F)C(=O)OC(C(F)(F)F)C(F)(F)F`: the outcome is “inactive” in [1]; “inactive” in test [2]; “inactive” in the test with CD69, CD69 (gene 969); “inactive” in [3]; “inactive” in test [4]; “inactive” in test [5]. For the same compound, the outcome in [6] is “inactive”; with CD90, THY1 (gene 7070) it was “inactive”; in test [7], “inactive”; in [8], “inactive”. Besides, in test [4], the AC50 is 47.3 µM (active).

Turning to `O=S1(=O)CC(Cl)(Cl)C(Cl)(Cl)C1`, the AC50 in test [2] was 2.62 µM (active). For the same compound, the result in [6] was inactive.

Regarding `OCCN1CCOCC1`, the outcome in test [2] and in [6] was inactive.

In the case of `CC1(C)[C@H](C=C(Cl)Cl)[C@H]1C(=O)OCc1cccc(Oc2ccccc2)c1`, the outcome in test [2] and in test [6] was inactive.

Consider `CCC(=O)OCC=Cc1ccccc1`, for which the result in [2] and in [6] was inactive.

Take `CCCCCCCCCC(=O)OCC`: the result in test [2] and in [6] was inactive.

As for `OCC(F)(OC(F)(F)C(F)(OC(F)(F)C(F)(F)C(F)(F)F)C(F)(F)F)C(F)(F)F` (configuration not stated), the outcome was “inactive” in test [1]; “inactive” in test [2]; “inactive” with CD69, CD69 (gene 969); “inactive” in test [3]; “inactive” in [4]; “inactive” in test [5]. Moreover, the outcome is “inactive” in test [6]; “inactive” with CD90, THY1 (gene 7070); “inactive” in test [7]; “inactive” in test [8]. Also, the concentration at half-maximal activity (AC50) in test [4] is 4.19 µM (active).

For `O=S(=O)(O)C(F)(F)C(F)(F)OC(F)(F)C(F)(F)F`, the outcome was “inactive” in test [1]; “inactive” in test [2]; “inactive” with CD69, CD69 (gene 969); “inactive” in test [3]; “inactive” in test [4]; “inactive” in [5]. For the same compound, the outcome in [6] is “inactive”; with CD90, THY1 (gene 7070) it was “inactive”; in test [7] it was “inactive”; in test [8], “inactive”.

In the case of `Nc1ccc(N)c([N+](=O)[O-])c1`, the result in test [2] and in test [6] was inactive.

For the compound `O=C(O)C(F)(F)OC(F)(F)C(F)(F)OC(F)(F)C(F)(F)C(F)(F)C(F)(F)F`, the outcome in [1] is “inactive”; in test [2], “inactive”; with CD69, CD69 (gene 969), “inactive”; in [5], “inactive”; in test [6], “inactive”; with CD90, THY1 (gene 7070) it was “inactive”. Further, the result in test [8] was inactive. The half-maximal activity concentration (AC50) with CD69, CD69 (gene 969) is 40.3 µM (active); in test [3] it was 5.34 µM (active) and 2.49 µM (active); in test [4], 8.8 µM (active) and 220 nM (active); in test [7], 1.82 µM (active) and 4.77 µM (active).

Turning to `CCCCCCCC1CCCC1=O` (configuration not stated), the outcome in test [2] and in test [6] was inactive.

Regarding `CCOC(=O)CCCCCCCCC(=O)OCC`, the outcome in [2] and in test [6] was inactive.

As for `COc1ccccc1NC(=O)CC(C)=O`, the outcome in [2] and in test [6] was inactive.

`NC(=O)c1c(Cl)cccc1Cl`: the AC50 in [2] was 4.48 µM (active). The result in test [6] was inactive.

On to `CC(=O)OC(C)(C)C1CC=C(C)CC1` (configuration not stated), for which the outcome in test [2] and in test [6] was inactive.

In the case of `CC(=O)CCC=C(C)CCC=C(C)C`, the half-maximal activity concentration (AC50) in test [2] was 0.016 µM (active). In addition, the result in [6] was inactive.

`c1ccc(Sc2ccccc2)cc1`: in [2], the outcome was inactive. Besides, the concentration at half-maximal activity (AC50) in test [6] is 30.6 µM (active).

On to `CC(=O)OCC=C(C)CCC=C(C)CCC=C(C)C`, for which the result in [2] and in test [6] was inactive.

For `c1ccc2c(c1)-c1ccc3ccc4cccc5cc-2c1c3c45`, in [2], the half-maximal activity concentration (AC50) was 1.24 µM (active). Moreover, the outcome in test [6] was inactive.

With `CC(C)Cc1ccc(C(C)C(=O)O)cc1` (configuration not stated), the result in test [2] and in test [6] was inactive.

Take `CCOC(=O)C=Cc1ccccc1`: the outcome in [2] and in test [6] was inactive.

On to `CC(C)(C)c1cccc(O)c1`, for which the outcome in test [2] and in test [6] was inactive.

Regarding `CCCCCCCCCCCCS`, in [2], the half-maximal activity concentration (AC50) is 20 µM (active). Moreover, the result in [6] was inactive.

Consider `C=CC(=O)OCC(CO)(COC(=O)C=C)COC(=O)C=C`, for which the half-maximal activity concentration (AC50) in [2] was 2.88 µM (active); in test [6] it was 4.24 µM (active).

Turning to `O=C1OC2(c3ccc(O)cc3Oc3cc(O)ccc32)c2ccccc21`, the result in test [2] and in test [6] was inactive.

As to `CC1=CC(C)C(C=O)C(C)C1` (configuration not stated) (tested in a mixture with another compound), the outcome in [2] and in test [6] was inactive.

Take `O=C(O)C(F)(F)C(F)(F)C(F)(F)C(F)(F)C(F)(F)C(F)(F)C(F)(F)C(F)F`: the outcome in test [1] was “inactive”; in test [2] it was “inactive”; in the test with CD69, CD69 (gene 969) it was “inactive”; in test [6] it was “inactive”; in the test with CD90, THY1 (gene 7070) it was “inactive”; in test [7] it was “inactive”. Further, the result in test [8] was inactive. For the same compound, the AC50 with CD69, CD69 (gene 969) was 0.257 µM (active); in [3], 4.86 µM (active) and 2.55 µM (active); in test [4], 2.81 µM (active) and 1.53 µM (active); in [5], 2.59 µM (active) and 3.49 µM (active).

Regarding `C=C1CC/C=C(\C)CC[C@@H]2[C@@H]1CC2(C)C`, the AC50 in test [2] was 20 µM (active). For the same compound, in [6], the result was inactive.

As for `CC=CC(=O)C1=C(C)C=CCC1(C)C`, the outcome in test [2] and in [6] was inactive.
